{"source": "PubChem BioAssay (Tox21)", "note": "Records with an inconclusive call do not appear. Activity calls are given as the source filed them. Calls come from the whole dose curve; as a rule, active = well fitted cell-killing curve with a large enough effect in the repeat runs; inconclusive = weak or mixed curves; inactive = flat fitted curve, though single readings scatter. % is set by controls: 0 for no effect and ±100 for the full control effect."}
{"assay": "qHTS RealTime-Glo MT Cell Viability Assay in HepG2 cells - 8 hour (AID 1224873); note: nearly all actives have a fitted effect of over 55% in size", "conditions": "RealTime-Glo luminescence; series mostly up to 76.8 µM; viability change, negative = cytotoxic: at the top concentration", "description": "National Center for Advancing Translational Sciences [NCATS]\nNIH Chemical Genomics Center [NCGC]\nU.S. Environmental Protection Agency [EPA]\nNational Institutes of Environmental Health Sciences [NIEHS]\nNational Toxicology Program [NTP]\nU.S. Food and Drug Administration [FDA]\nMeasure of cell viability is critical in the cell-base assay. Analysis of cell viability is necessary for the characterization of cell responses to cytotoxic drugs and environmental stress. A RealTime-Glo MT Cell Viability Assay to monitor cell viability in real time of continues cell culture during 40 hours of compound treatment was used to screen Tox21 10K library compounds in HepG2 cells. The RealTime-Glo MT Cell Viability Assay is a nonlytic, homogeneous, bioluminescent method to measure cell viability in real time using a simple, plate-based method. The assay involves adding NanoLuc luciferase and a cell-permeant prosubstrate to cells in culture. Viable cells reduce the proprietary prosubstrate to generate a substrate for NanoLuc luciferase. This substrate diffuses from cells into the surrounding culture medium, where it is rapidly used by the NanoLuc Enzyme to produce a luminescent signal. The signal correlates with the number of viable cells, making the assay well suited for cytotoxicity studies.\nTox21 Assay Protocol Summary:\nThe mixture of HepG2 cell suspension and reagents were dispensed at 600cells/6 ul/well in 1536-well tissue culture treated black solid bottom plates using a Multidrop dispenser. After the assay plates were incubated at a 37 C/5% CO2 incubator for 5 hours, 23 nL of compounds dissolved in DMSO, positive and negative controls was transferred to the assay plate by a pintool work station. The plates were incubated at 37 C for 40 hours. The luminescence intensity were measured at 0h, 8h, 16h, 24h, 32h and 40h time points using ViewLux plate reader during compound treatment."}
{"smiles": "Cc1ccc([N+](=O)[O-])cc1Cl", "viability change, negative = cytotoxic": "-3.81% (inactive)"}
{"smiles": "CCCOc1ccc2c(c1)CC[C@@H]1[C@@H]2CC[C@]2(C)C(OC)CC[C@@H]12", "note": "(stereo not given in full)", "viability change, negative = cytotoxic": "0.458% [at 35.3 µM] (inactive)"}
{"smiles": "C=CCCC=C", "viability change, negative = cytotoxic": "-6.87% (inactive)"}
{"smiles": "CCOC(=O)C(Br)c1ccccc1", "note": "(stereo not given)", "viability change, negative = cytotoxic": "2.76% (inactive)"}
{"smiles": "NC1=NCC2c3ccccc3Cc3ccccc3N12", "note": "(stereo not given)", "viability change, negative = cytotoxic": "-20.7% [at 35.3 µM] (inactive)"}
{"smiles": "C=CCCCCCCCCO", "viability change, negative = cytotoxic": "-0.664% (inactive)"}
{"smiles": "C=O", "viability change, negative = cytotoxic": "4.11% (inactive)"}
{"smiles": "OCc1ccccc1O", "viability change, negative = cytotoxic": "3.99% [at 35.3 µM] (inactive)"}
{"smiles": "C[C@]12C(=O)OC(=O)[C@H]1[C@H]1C=C[C@@H]2C1", "viability change, negative = cytotoxic": "-1.71% (inactive)"}
{"smiles": "O=C(O)C(=O)Cc1c[nH]c2ccccc12", "viability change, negative = cytotoxic": "0.606% (inactive)"}
{"smiles": "O=S(=O)(O)C(F)(F)F", "viability change, negative = cytotoxic": "3.23% (inactive)"}
{"smiles": "Cc1ccc(C)c(N)c1", "viability change, negative = cytotoxic": "-0.639% (inactive)"}
{"smiles": "CCN(CC)CCOc1ccc(Cc2ccccc2)cc1", "viability change, negative = cytotoxic": "0.196% [at 35.3 µM] (inactive)"}
{"smiles": "Cc1cc2nc(N)sc2cc1C", "viability change, negative = cytotoxic": "0.531% (inactive)"}
{"smiles": "C=CC1CO1", "note": "(stereo not given)", "viability change, negative = cytotoxic": "-4.06% (inactive)"}
{"smiles": "COc1ccccc1OCC(O)COC(N)=O", "note": "(stereo not given)", "viability change, negative = cytotoxic": "0.606% [at 35.3 µM] (inactive)"}
{"smiles": "CCCN(CCC)C(=O)C(CCC(=O)O)NC(=O)c1ccccc1", "note": "(stereo not given)", "viability change, negative = cytotoxic": "0.682% [at 35.3 µM] (inactive)"}
{"smiles": "CC[C@H]1CC[C@H](NCc2cc3c(cc2OC)[C@H]2C[C@H]2C(=O)N3C)[C@H](c2ccccc2)N1", "viability change, negative = cytotoxic": "-8.01% (inactive)"}
{"smiles": "CC1=NN(c2cc(Cl)c(S(=O)(=O)O)cc2Cl)C(=O)C1N=Nc1ccc(S(=O)(=O)O)cc1", "note": "(stereo not given)", "viability change, negative = cytotoxic": "-6.41% (inactive)"}
{"smiles": "COc1ccc(Nc2ccc(OC)cc2)cc1", "viability change, negative = cytotoxic": "-14.5% (inactive)"}
{"smiles": "COC(=O)c1ccc2cc(C(=O)OC)ccc2c1", "viability change, negative = cytotoxic": "6.16% [at 15.8 µM] (inactive)"}
{"smiles": "C[C@@H]1CN(c2c(F)c(F)c3c(=O)c(C(=O)O)cn(C4CC4)c3c2F)C[C@H](C)N1", "viability change, negative = cytotoxic": "-4.32% [at 15.8 µM] (inactive)"}
{"smiles": "CC(C)NCC(O)COc1ccc(CCOCC2CC2)cc1", "note": "(stereo not given)", "viability change, negative = cytotoxic": "-0.823% [at 35.3 µM] (inactive)"}
{"smiles": "O=C1CCCCC1C1CCCCC1", "note": "(stereo not given)", "viability change, negative = cytotoxic": "-0.832% (inactive)"}
{"smiles": "CC(Oc1c(Cl)cccc1Cl)C1=NCCN1", "note": "(stereo not given)", "viability change, negative = cytotoxic": "-2.94% [at 35.3 µM] (inactive)"}
{"smiles": "CC(C)NC[C@@H](O)COc1cccc2ccccc12", "viability change, negative = cytotoxic": "0.333% [at 35.3 µM] (inactive)"}
{"smiles": "C=Cc1ccccc1", "viability change, negative = cytotoxic": "-0.0381% (inactive)"}
{"smiles": "CC(C)C[C@H](NC(=O)OCC1c2ccccc2-c2ccccc21)C(=O)O", "viability change, negative = cytotoxic": "-1.88% (inactive)"}
{"smiles": "FC(F)(F)C(Cl)(Cl)Cl", "viability change, negative = cytotoxic": "2.04% (inactive)"}
{"smiles": "CCNCCO", "viability change, negative = cytotoxic": "1.06% (inactive)"}
{"smiles": "CC(=O)Oc1cc(C(C)C)c(OCCN(C)C)cc1C", "viability change, negative = cytotoxic": "0.0802% [at 35.3 µM] (inactive)"}
{"smiles": "CCCCN1C[C@H](O)[C@@H](O)[C@H](O)[C@H]1CO", "viability change, negative = cytotoxic": "0.494% [at 35.3 µM] (inactive)"}
{"smiles": "CCOC(=O)c1ccccc1O", "viability change, negative = cytotoxic": "2.07% [at 35.3 µM] (inactive)"}
{"smiles": "CCc1cc(Cl)c(OC)c(C(=O)NC[C@@H]2CCCN2CC)c1O", "viability change, negative = cytotoxic": "-9.75% [at 35.3 µM] (inactive)"}
{"smiles": "CC(C)=CCCC(C)CCOC=O", "note": "(stereo not given)", "viability change, negative = cytotoxic": "3.22% (inactive)"}
{"smiles": "CC1(C)O[C@@H]2C[C@H]3[C@@H]4CCC5=CC(=O)CC[C@]5(C)[C@@]4(F)[C@@H](O)C[C@]3(C)[C@]2(C(=O)CCl)O1", "viability change, negative = cytotoxic": "-9.91% [at 35.3 µM] (inactive)"}
{"smiles": "CCOc1ccccc1N", "viability change, negative = cytotoxic": "-11.5% (inactive)"}
{"smiles": "Cc1onc(-c2ccccc2)c1C(=O)Cl", "viability change, negative = cytotoxic": "-1.04% [at 35.3 µM] (inactive)"}
{"smiles": "COc1nc(C)nc(NC(=O)NS(=O)(=O)c2ccccc2OCCCl)n1", "viability change, negative = cytotoxic": "-1.86% (inactive)"}
{"smiles": "NC(Cc1ccc(F)cc1)C(=O)O", "note": "(stereo not given)", "viability change, negative = cytotoxic": "1.3% [at 6.97 µM] (inactive)"}
